# Paper PMC7862700, “An all-to-all approach to the identification of sequence-specific readers for epigenetic DNA modifications on cytosine”
# Columns and labels:
# Experiment in all cases: DAPPL (digital affinity profiling via proximity ligation, sequencing); 10 mM Tris-HCl pH 7.5, 50 mM NaCl, 1 mM DTT, 4% glycerol, room temperature, 30 min; GST-TFs on glutathione beads, 16-mer random dsDNA library, 0.1% formaldehyde crosslink after washing; high values mean tight binding
# Details in all cases: protein: recombinant; tags: N-terminal GST; dsDNA, one strand shown
# [1] = molecular target: T1, ETV2 (Homo sapiens, UniProt O00321 1-342)
# T1 sequence: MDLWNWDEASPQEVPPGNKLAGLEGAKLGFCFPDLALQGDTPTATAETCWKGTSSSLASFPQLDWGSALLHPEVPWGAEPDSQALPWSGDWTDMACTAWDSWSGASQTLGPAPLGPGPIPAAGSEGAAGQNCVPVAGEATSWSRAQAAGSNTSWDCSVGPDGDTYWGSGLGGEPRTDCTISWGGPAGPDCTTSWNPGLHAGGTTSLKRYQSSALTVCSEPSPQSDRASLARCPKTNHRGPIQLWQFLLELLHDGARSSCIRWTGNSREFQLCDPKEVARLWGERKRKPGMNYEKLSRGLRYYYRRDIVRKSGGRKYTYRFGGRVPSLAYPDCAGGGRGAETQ
# Procedure, shortened: (§1)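 Yeast served to express human transcription factors as GST fusions, which were then captured on glutathione beads and labelled with DNA barcodes. Pooled with a tag-only sample, they were incubated with 200 nmole of a 16-mer random double-stranded DNA library for 30 min at room temperature in Tris/NaCl/DTT/glycerol buffer, washed, crosslinked with 0.1% formaldehyde, ligated by proximity, amplified by PCR and sequenced. Dividing each hexamer's read frequency for a factor by its frequency for the tag-only sample gives the binding signal.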
# [2] = molecular target: T2, ELF3 (Homo sapiens, UniProt P78545 1-371)
# T2 sequence: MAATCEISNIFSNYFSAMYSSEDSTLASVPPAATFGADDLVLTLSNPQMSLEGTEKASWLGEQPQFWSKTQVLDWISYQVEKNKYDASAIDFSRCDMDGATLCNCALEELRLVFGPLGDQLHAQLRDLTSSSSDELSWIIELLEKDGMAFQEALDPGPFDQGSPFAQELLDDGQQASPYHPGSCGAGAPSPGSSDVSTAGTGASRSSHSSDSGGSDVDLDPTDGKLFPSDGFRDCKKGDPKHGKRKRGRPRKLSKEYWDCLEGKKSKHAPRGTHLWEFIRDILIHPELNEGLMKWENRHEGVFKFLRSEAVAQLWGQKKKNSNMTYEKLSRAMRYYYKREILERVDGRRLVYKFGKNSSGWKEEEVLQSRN
# Procedure, shortened: as §1
# [3] = molecular target: ETV1 (Homo sapiens, UniProt P50549 1-477)
# Sequence of ETV1 (P50549 whole entry): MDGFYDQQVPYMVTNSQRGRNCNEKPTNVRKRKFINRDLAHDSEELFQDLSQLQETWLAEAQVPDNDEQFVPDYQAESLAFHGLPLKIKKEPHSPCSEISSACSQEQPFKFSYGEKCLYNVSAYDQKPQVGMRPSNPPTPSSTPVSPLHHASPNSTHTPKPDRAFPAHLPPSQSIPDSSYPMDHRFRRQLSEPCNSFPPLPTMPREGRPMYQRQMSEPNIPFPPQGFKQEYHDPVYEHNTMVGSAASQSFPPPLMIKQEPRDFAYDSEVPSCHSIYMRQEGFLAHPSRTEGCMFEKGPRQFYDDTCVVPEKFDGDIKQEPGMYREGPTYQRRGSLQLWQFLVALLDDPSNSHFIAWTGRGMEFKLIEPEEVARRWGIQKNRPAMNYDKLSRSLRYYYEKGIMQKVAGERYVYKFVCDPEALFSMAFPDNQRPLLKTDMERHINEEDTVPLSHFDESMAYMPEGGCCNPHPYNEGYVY
# Procedure, shortened: as §1
# [4] = molecular target: T3, ERF (Homo sapiens, UniProt P50548 1-548)
# T3 sequence: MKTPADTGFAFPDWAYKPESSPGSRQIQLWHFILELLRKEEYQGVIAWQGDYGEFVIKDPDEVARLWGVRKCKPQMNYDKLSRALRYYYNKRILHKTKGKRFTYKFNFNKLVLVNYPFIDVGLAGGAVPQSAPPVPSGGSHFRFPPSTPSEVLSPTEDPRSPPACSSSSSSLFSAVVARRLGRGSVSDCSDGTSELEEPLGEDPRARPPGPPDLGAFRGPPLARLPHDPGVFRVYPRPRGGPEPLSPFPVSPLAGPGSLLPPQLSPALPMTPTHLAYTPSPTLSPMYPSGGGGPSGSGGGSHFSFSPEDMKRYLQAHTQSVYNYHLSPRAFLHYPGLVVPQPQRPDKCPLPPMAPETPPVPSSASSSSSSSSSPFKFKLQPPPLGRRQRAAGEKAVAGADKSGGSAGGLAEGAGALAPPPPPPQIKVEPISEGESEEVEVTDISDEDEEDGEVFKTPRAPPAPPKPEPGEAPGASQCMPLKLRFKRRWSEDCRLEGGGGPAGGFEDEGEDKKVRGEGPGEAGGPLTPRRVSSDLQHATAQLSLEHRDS
# Procedure, shortened: as §1
# [5] = molecular target: T4, ETV3L (Homo sapiens, UniProt Q6ZN32 1-361)
# T4 sequence: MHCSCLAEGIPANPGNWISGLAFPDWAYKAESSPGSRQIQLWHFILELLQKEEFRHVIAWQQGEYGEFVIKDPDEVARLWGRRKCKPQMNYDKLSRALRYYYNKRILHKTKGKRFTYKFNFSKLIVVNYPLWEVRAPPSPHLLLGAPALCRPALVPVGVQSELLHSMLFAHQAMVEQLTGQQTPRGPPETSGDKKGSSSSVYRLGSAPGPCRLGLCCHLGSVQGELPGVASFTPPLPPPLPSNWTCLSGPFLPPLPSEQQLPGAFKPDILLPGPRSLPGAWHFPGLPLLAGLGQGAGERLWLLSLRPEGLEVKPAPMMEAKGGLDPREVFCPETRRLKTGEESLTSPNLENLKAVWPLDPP
# Procedure, shortened: as §1
# [6] = molecular target: T5, ETS2 (Homo sapiens, UniProt P15036 1-469)
# T5 sequence: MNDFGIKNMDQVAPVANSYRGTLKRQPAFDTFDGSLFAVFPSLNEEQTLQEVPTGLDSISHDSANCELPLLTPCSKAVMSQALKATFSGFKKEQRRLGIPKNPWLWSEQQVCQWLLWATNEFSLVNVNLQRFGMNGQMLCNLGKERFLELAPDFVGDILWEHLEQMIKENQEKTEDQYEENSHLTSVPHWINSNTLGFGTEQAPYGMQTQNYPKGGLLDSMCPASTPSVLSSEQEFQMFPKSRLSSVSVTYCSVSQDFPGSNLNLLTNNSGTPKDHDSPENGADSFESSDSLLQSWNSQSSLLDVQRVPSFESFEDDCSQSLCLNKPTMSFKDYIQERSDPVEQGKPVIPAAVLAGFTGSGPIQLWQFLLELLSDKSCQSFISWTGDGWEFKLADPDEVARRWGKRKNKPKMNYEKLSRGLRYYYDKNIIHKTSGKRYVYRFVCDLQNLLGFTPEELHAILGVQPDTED
# Procedure, shortened: as §1
# [7] = molecular target: T6, SPDEF (Homo sapiens, UniProt O95238 1-335)
# T6 sequence: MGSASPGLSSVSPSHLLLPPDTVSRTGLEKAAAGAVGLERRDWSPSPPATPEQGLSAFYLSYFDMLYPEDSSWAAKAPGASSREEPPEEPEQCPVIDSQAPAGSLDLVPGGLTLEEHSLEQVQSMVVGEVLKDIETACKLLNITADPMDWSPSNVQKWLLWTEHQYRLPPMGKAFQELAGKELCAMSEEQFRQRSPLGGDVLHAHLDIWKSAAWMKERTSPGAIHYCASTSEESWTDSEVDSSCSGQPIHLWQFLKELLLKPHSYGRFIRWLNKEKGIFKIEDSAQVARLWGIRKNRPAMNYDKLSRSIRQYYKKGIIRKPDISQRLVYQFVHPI
# Procedure, shortened: as §1
# [8] = molecular target: T7, ETV7 (Homo sapiens, UniProt Q9Y603 1-341)
# T7 sequence: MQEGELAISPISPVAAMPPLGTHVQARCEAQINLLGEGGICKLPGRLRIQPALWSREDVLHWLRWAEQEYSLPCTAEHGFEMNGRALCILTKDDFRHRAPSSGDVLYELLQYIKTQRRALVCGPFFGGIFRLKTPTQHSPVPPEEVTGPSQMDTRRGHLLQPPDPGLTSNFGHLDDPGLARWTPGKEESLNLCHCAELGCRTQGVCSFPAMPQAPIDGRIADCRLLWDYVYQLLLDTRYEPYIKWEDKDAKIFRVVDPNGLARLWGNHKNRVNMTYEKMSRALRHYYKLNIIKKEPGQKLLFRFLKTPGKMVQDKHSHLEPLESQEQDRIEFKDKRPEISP
# Procedure, shortened: as §1
# [9] = molecular target: T8, ETV3 (Homo sapiens, UniProt P41162-2 1-143)
# T8 sequence: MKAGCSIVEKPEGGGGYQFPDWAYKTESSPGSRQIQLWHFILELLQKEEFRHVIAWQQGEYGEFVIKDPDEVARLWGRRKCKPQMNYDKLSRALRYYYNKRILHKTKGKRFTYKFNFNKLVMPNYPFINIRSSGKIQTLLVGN
# Procedure, shortened: as §1
# [10] = molecular target: ETV6 (Homo sapiens, UniProt P41212 1-452)
# Sequence of ETV6 (P41212 whole entry): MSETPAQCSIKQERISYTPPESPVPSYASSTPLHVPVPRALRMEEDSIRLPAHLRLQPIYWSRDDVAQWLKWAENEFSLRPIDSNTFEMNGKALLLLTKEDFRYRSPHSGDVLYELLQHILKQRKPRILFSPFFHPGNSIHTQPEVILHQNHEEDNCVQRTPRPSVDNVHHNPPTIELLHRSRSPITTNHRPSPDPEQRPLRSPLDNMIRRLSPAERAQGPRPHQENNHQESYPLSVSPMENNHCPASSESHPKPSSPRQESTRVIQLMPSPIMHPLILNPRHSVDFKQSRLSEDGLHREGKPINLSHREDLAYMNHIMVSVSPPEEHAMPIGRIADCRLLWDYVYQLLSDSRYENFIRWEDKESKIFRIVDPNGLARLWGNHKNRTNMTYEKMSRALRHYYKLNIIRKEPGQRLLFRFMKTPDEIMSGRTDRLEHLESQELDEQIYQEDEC
# Procedure, shortened: as §1
sequence,measurement,setting,value
CCCCCC,binding signal,[1],"1.26 fold enrichment (6-mer frequency, TF over GST control)"
same,binding signal,[2],"1.28 fold enrichment (6-mer frequency, TF over GST control)"
same,binding signal,[3],"1.11 fold enrichment (6-mer frequency, TF over GST control)"
same,binding signal,[4],"1.05 fold enrichment (6-mer frequency, TF over GST control)"
same,binding signal,[5],"1.07 fold enrichment (6-mer frequency, TF over GST control)"
same,binding signal,[6],"1.1 fold enrichment (6-mer frequency, TF over GST control)"
same,binding signal,[7],"1.08 fold enrichment (6-mer frequency, TF over GST control)"
same,binding signal,[8],"1.13 fold enrichment (6-mer frequency, TF over GST control)"
same,binding signal,[9],"1.14 fold enrichment (6-mer frequency, TF over GST control)"
same,binding signal,[10],"1.06 fold enrichment (6-mer frequency, TF over GST control)"
